Experimental data as given in paper PMC7862700, “An all-to-all approach to the identification of sequence-specific readers for epigenetic DNA modifications on cytosine”.

Columns and labels:
Assay in all cases: DAPPL (digital affinity profiling via proximity ligation, sequencing); 10 mM Tris-HCl pH 7.5, 50 mM NaCl, 1 mM DTT, 4% glycerol, room temperature, 30 min; GST-TFs on glutathione beads, 16-mer random dsDNA library, 0.1% formaldehyde crosslink after washing; high values mean tight binding
[1] = biological target: T1, FEV (Homo sapiens, UniProt Q99581 1-238); settings: protein: recombinant; tags: N-terminal GST; dsDNA, one strand shown
T1 sequence: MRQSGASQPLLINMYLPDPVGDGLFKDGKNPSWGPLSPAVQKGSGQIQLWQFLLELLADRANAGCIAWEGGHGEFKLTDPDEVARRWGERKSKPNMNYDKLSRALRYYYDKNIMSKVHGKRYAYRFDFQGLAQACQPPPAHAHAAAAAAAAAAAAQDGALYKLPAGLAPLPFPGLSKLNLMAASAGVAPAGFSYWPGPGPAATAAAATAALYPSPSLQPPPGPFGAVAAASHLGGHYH
How it was run: (§1)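 In yeast, human transcription factors were expressed with a GST fusion, then pulled down on glutathione beads and given DNA barcodes. Pooled with a tag-only sample, they were exposed to 200 nmole of a 16-mer random double-stranded DNA library (Tris/NaCl/DTT/glycerol buffer, room temperature, 30 min), washed, crosslinked with 0.1% formaldehyde, proximity-ligated using BsaI/T4 ligase for 1 h at 37 °C, PCR-amplified and read on an Illumina NextSeq500. Each hexamer's frequency of reads for a factor, divided by the matching frequency for the tag-only sample, gives the binding signal.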

[2] = biological target: ETV5 (Homo sapiens, UniProt P41161 1-510); settings: protein: recombinant; tags: N-terminal GST; dsDNA, one strand shown
How it was run: as §1

[3] = biological target: HSF1 (Homo sapiens, UniProt Q00613 1-529); settings: protein: recombinant; tags: N-terminal GST; chain copies: 3; dsDNA, one strand shown
How it was run: as §1

[4] = biological target: T2, SPIC (Homo sapiens, UniProt Q8N5J4 1-248); settings: protein: recombinant; tags: N-terminal GST; dsDNA, one strand shown
T2 sequence: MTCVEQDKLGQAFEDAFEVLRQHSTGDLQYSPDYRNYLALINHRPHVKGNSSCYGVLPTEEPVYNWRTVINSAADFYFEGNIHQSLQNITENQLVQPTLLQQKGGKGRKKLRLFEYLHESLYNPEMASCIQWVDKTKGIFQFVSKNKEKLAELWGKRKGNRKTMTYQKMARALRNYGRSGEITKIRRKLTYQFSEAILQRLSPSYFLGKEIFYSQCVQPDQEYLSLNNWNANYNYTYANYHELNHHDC
How it was run: as §1

[5] = biological target: ELF4 (Homo sapiens, UniProt Q99607 1-663); settings: protein: recombinant; tags: N-terminal GST; dsDNA, one strand shown
How it was run: as §1

[6] = biological target: T3, ELK4 (Homo sapiens, UniProt P28324-2 1-405); settings: protein: recombinant; tags: N-terminal GST; dsDNA, one strand shown
T3 sequence: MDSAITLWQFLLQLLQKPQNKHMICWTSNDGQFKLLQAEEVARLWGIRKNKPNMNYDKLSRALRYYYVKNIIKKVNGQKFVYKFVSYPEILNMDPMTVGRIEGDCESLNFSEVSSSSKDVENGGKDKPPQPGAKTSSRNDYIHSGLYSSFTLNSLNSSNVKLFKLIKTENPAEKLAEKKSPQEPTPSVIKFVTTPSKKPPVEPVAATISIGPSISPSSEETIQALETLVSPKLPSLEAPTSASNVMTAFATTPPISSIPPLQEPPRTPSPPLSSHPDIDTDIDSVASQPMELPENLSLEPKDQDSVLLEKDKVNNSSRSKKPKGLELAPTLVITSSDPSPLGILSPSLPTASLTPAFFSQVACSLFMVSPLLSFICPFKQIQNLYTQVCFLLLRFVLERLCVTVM
How it was run: as §1

[7] = biological target: T4, ETV2 (Homo sapiens, UniProt O00321 1-342); settings: protein: recombinant; tags: N-terminal GST; dsDNA, one strand shown
T4 sequence: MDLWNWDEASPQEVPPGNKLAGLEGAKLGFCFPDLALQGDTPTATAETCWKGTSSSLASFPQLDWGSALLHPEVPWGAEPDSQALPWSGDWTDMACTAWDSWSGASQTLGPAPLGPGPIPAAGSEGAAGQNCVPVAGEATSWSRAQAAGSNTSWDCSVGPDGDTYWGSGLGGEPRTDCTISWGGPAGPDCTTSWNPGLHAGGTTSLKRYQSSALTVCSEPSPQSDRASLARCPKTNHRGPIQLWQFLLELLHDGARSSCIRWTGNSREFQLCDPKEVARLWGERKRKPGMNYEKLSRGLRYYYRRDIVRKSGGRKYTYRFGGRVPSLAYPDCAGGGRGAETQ
How it was run: as §1

[8] = biological target: T5, ELF3 (Homo sapiens, UniProt P78545 1-371); settings: protein: recombinant; tags: N-terminal GST; dsDNA, one strand shown
T5 sequence: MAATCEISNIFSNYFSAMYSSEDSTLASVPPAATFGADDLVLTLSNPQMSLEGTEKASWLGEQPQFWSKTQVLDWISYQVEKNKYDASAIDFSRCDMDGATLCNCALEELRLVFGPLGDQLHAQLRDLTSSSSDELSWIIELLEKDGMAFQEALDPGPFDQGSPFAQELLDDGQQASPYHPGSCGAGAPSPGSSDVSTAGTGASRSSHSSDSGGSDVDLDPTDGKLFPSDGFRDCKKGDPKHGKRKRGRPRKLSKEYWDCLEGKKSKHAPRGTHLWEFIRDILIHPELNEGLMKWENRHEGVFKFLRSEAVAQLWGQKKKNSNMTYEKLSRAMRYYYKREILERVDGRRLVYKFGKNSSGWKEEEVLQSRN
How it was run: as §1

[9] = biological target: CRX (Homo sapiens, UniProt O43186 1-299); settings: protein: recombinant; tags: N-terminal GST; dsDNA, one strand shown
How it was run: as §1

Chain of ELF4 (Q99607 whole entry): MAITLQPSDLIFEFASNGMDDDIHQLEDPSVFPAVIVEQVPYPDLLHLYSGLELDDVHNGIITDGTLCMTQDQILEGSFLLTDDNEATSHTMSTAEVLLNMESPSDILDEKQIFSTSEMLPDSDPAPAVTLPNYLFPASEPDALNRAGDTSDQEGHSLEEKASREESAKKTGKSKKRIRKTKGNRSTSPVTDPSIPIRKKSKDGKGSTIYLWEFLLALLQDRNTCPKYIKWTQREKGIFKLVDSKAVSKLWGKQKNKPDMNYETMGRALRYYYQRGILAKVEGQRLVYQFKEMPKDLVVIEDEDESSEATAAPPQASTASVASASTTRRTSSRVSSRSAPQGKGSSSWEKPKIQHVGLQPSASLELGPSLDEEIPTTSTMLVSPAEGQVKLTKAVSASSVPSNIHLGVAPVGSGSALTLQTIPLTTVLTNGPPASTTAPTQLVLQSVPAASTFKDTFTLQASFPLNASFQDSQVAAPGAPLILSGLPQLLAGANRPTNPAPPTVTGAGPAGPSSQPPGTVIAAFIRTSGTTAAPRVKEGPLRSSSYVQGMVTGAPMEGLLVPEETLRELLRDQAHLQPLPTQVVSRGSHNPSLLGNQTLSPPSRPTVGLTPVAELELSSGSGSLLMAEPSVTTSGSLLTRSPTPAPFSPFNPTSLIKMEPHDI
Chain of HSF1 (Q00613 whole entry): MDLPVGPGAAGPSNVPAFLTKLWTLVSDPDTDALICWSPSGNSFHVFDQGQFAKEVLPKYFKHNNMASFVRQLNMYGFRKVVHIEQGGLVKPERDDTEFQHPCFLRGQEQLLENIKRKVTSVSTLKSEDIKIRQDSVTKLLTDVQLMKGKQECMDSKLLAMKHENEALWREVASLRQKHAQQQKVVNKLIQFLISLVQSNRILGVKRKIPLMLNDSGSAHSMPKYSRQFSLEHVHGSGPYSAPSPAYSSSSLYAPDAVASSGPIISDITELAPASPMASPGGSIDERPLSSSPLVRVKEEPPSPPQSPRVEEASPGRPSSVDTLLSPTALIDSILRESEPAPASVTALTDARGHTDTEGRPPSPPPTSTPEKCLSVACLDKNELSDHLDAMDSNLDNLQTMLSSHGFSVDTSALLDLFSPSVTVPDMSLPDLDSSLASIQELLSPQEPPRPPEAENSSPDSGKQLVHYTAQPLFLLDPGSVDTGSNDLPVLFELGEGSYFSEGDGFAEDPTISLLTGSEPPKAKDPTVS
Chain of CRX (O43186 whole entry): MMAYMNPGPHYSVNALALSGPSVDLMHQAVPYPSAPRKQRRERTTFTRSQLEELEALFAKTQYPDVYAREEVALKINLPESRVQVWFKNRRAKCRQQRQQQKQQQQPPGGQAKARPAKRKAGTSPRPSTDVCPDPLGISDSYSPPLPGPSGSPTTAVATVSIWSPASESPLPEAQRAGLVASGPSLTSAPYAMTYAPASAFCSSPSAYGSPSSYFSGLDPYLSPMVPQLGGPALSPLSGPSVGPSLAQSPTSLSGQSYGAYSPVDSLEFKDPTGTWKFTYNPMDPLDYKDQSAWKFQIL
Chain of ETV5 (P41161 whole entry): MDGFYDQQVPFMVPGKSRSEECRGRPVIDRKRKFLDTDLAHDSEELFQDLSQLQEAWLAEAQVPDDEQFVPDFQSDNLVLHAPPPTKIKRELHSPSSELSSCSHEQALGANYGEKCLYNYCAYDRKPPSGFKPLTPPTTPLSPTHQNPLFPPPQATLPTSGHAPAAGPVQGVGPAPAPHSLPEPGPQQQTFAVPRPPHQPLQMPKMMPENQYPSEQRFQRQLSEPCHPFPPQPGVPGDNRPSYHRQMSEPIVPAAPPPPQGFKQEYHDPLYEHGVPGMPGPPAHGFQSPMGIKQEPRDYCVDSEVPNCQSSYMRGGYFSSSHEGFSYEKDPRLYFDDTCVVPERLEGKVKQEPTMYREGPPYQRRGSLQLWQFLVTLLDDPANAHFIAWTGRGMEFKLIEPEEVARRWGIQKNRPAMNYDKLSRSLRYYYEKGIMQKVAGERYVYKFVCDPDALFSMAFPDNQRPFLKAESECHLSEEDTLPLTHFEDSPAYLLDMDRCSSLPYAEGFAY

**Q.** With GAATTC as the sequence, how does the binding signal [1] read?
**A.** The binding signal was 1.39 fold enrichment (6-mer frequency, TF over GST control).

**Q.** And the binding signal [2]?
**A.** Its binding signal is 1.42 fold enrichment (6-mer frequency, TF over GST control).

**Q.** And the binding signal [3]?
**A.** The binding signal was 1.59 fold enrichment (6-mer frequency, TF over GST control).

**Q.** What about the binding signal [4] of the same sequence?
**A.** The binding signal was 1.51 fold enrichment (6-mer frequency, TF over GST control).

**Q.** What about the binding signal [5] of the same sequence?
**A.** Its binding signal is 1.36 fold enrichment (6-mer frequency, TF over GST control).

**Q.** And the binding signal [6]?
**A.** The binding signal was 1.27 fold enrichment (6-mer frequency, TF over GST control).

**Q.** And the binding signal [7]?
**A.** The binding signal was 1.39 fold enrichment (6-mer frequency, TF over GST control).

**Q.** And the binding signal [8]?
**A.** Its binding signal is 1.13 fold enrichment (6-mer frequency, TF over GST control).

**Q.** And the binding signal [9]?
**A.** The binding signal was 1.14 fold enrichment (6-mer frequency, TF over GST control).
